Measurements taken from PubChem BioAssay (Tox21).
“And” between values parts separate entries of the source, which are not always exact repeats. Equal entries are not always repeated. Records with an inconclusive call do not appear. The source made the active and inactive calls. Unless noted, the call rests on the fitted dose curve; in most records, active means well fitted curve in the direction sought with a large enough effect in the repeat runs; inconclusive means weak or mixed curves; inactive means no such curve, though single readings can be large; an effect the other way counts as inactive or inconclusive.

Key:
[1] = qHTS assay to identify small molecule antagonists of the glucocorticoid receptor (GR) signaling pathway - cell viability counter screen (AID 720693); further: nearly all actives have a fitted effect of over 55% in size; further: potency means the concentration at half of the fitted maximal effect
[2] = qHTS assay for identifying genotoxic compounds that show differential cytotoxicity against isogenic chicken DT40 cell lines with known DNA damage response pathways - Rad54/Ku70 mutant cell line (AID 743015); further: nearly all actives have a fitted effect of over 60% in size; further: potency means the concentration at half of the fitted maximal effect
[3] = qHTS assay to identify small molecule antagonists of the androgen receptor (AR) signaling pathway - cell viability counter screen (AID 743033; further: nearly all actives have a fitted effect of over 45% in size; further: potency means the concentration at half of the fitted maximal effect)
[4] = qHTS assay to identify small molecule antagonists of the androgen receptor (AR) signaling pathway using the MDA cell line - cell viability counter screen (AID 743041; further: nearly all actives have a fitted effect of over 45% in size; further: potency means the concentration at half of the fitted maximal effect)
In short: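 Same-well cytotoxicity was assessed by CellTiter-Fluor in MDA-kb2 AR-luc cells after 16 h of compound treatment under R1881 agonism.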

[5] = qHTS assay for identifying genotoxic compounds that show differential cytotoxicity against isogenic chicken DT40 cell lines with known DNA damage response pathways - Rev3 mutant cell line (AID 743014); further: nearly all actives have a fitted effect of over 55% in size; further: potency means the concentration at half of the fitted maximal effect
[6] = target: Androgen receptor (Homo sapiens) (UniProt P10275); assay: qHTS assay to identify small molecule antagonists of the androgen receptor (AR) signaling pathway (AID 743035; active means well fitted inhibition curve with a large enough effect in the signal ratio in the repeat runs, not every such curve was filed as active; the % refers to the signal ratio; further: potency means the concentration at half of the fitted maximal effect)
Androgen receptor (Homo sapiens), sequence (P10275 whole entry, looked up): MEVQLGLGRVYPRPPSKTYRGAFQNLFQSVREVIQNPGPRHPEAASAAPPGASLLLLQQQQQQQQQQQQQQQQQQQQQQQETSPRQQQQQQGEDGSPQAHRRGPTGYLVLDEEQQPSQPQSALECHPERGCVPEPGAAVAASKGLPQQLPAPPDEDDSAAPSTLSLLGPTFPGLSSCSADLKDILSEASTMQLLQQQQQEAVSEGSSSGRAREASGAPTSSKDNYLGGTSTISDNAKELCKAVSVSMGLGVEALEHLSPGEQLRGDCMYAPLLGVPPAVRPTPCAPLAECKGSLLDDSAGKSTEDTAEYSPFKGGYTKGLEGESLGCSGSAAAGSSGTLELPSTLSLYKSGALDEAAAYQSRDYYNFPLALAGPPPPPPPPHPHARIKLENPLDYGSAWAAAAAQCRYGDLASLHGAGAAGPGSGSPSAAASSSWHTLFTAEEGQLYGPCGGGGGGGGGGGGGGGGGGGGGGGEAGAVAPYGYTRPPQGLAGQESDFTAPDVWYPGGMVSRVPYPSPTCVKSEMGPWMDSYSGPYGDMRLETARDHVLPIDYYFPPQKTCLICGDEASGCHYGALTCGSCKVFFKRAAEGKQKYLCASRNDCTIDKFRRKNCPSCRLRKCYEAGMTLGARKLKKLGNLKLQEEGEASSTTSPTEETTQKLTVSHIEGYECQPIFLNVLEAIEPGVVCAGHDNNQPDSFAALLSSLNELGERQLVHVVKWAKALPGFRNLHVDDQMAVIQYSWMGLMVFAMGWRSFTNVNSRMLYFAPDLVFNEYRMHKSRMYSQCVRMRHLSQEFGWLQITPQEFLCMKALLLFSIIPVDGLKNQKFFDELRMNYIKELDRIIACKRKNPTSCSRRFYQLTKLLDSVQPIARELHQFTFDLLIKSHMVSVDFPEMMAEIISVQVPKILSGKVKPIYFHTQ
In short: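 Using qHTS, AR-UAS-bla GripTite HEK293 cells received compound, then R1881, and were cultured 16 h at 37C/5% CO2 before a 2 h room-temperature LiveBLAzer B/G FRET substrate step and fluorescence measurement.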

[7] = target: Androgen receptor (Homo sapiens) (UniProt P10275); assay: qHTS assay to identify small molecule agonists of the androgen receptor (AR) signaling pathway using the MDA cell line (AID 743040; further: nearly all actives have a fitted effect of over 20% in size)
In short: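 Human breast carcinoma MDA-kb2 reporter cells (MMTV-luc, AR/GR elements) were treated for 16 h at 37C in 0% CO2 following a 5 h settling period. Signal was quantified by ONE-Glo luminescence.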

[8] = target: Androgen receptor (Homo sapiens) (UniProt P10275); assay: qHTS assay to identify small molecule antagonists of the androgen receptor (AR) signaling pathway using the MDA cell line (AID 743042; further: nearly all actives have a fitted effect of over 55% in size)
In short: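 MDA-kb2 breast carcinoma cells carrying MMTV-luciferase (AR/GR responsive) were co-treated with compounds and the agonist R1881 for 16 h at 37C. Inhibition read as ONE-Glo luminescence; CellTiter-Fluor fluorescence measured in parallel for cytotoxicity.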

[9] = qHTS assay for identifying genotoxic compounds that show differential cytotoxicity against isogenic chicken DT40 cell lines with known DNA damage response pathways - wild type cell line (AID 743012); further: nearly all actives have a fitted effect of over 60% in size; further: potency means the concentration at half of the fitted maximal effect
In short: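 Using parental DT40 (300 cells/well), compounds delivered in DMSO incubate 40 h at 37 C/5% CO2. CellTiter-Glo reagent then stands 30 min at room temperature, and luminescence gives cell viability.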

[10] = target: Androgen receptor (Homo sapiens) (UniProt P10275); assay: qHTS assay to identify small molecule agonists of the androgen receptor (AR) signaling pathway (AID 743036; active means well fitted activation curve with a large enough effect in the signal ratio in the repeat runs, with a control signal flat, not every such curve was filed as active; the % refers to the signal ratio)
In short: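 Quantitative HTS of the Tox21 10K library in HEK293 cells bearing a stably integrated UAS-controlled beta-lactamase reporter. Compound exposure lasted 16 h at 37C. Reporter activity was detected by FRET substrate fluorescence after 2 h at room temperature.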
On the % scale 0 is the no-effect control and ±100 the full control effect.

COc1cccc2c1C(=O)c1c(O)c3c(c(O)c1C2=O)C[C@@](O)(C(C)=O)C[C@@H]3O[C@H]1C[C@H](N)[C@H](O)[C@H](C)O1
active: Potency [1] 7.56 µM and 2.2 µM | Potency [2] 10.6 nM and 2.4 nM | Potency [3] 22 µM | Potency [4] 54.8 µM

CC(=O)Oc1cc2c(s1)CCN(C(C(=O)C1CC1)c1ccccc1F)C2 (stereo not drawn)
inactive: Potency [1] | Potency [5] | Potency [2] | Potency [3] | Potency [4]

CCC(CC)C(C)CCOC(C)=O (stereo not drawn)
inactive: Potency [1] | Potency [5] | Potency [2] | Potency [3] | Potency [4]

S=C([S-])NCCNC(=S)[S-].S=C([S-])NCCNC(=S)[S-].[Mn+2].[Zn+2]
active: Potency [5] 33.5 µM | Potency [2] 29.8 µM
inactive: Potency [1] | Potency [3] | Potency [4]

[Cu+]
active: Potency [2] 30.6 µM
inactive: Potency [1] | Potency [3] | Potency [4]

COc1cc2nc(N3CCN(C(=O)c4ccco4)CC3)nc(N)c2cc1OC
active: Potency [2] 13.3 µM
inactive: Potency [1]

Clc1ccnc(Cl)n1
inactive: Potency [1] | Potency [5] | Potency [2] | Potency [3] | Potency [4]

NC[C@H]1O[C@H](O[C@H]2[C@H](O[C@@H]3O[C@H](CO)[C@@H](O)[C@H]3O)C(O)[C@H](N)C[C@@H]2N)[C@H](N)[C@@H](O)[C@@H]1O (stereo partly drawn)
inactive: Potency [1] | Potency [5] | Potency [2] | Potency [3] | Potency [4]

COc1ccc(-c2coc3cc(O)ccc3c2=O)cc1
active: Potency [5] 30.6 µM
inactive: Potency [1] | Potency [3] | Potency [4]

CCC(C)(CCC(C)C)C(=O)[O][Sn]([CH3])([CH3])[O]C(=O)C(C)(CC)CCC(C)C (stereo not drawn)
inactive: Potency [1] | Potency [2] | Potency [3] | Potency [4]

CCOC(=O)NNc1ccc(N(CC)CC(C)O)nn1 (stereo not drawn)
inactive: Potency [1] | Potency [3] | Potency [4]
active: Potency [5] 23.7 µM

O=[N+]([O-])c1cccc(C(F)(F)F)c1
inactive: Potency [1] | Potency [5] | Potency [2] | Potency [3] | Potency [4]

CCC(=O)C(=O)CC
active: Potency [5] 28.5 µM
inactive: Potency [1] | Potency [3] | Potency [4]

CCOc1ccc2ccccc2c1C(=O)N[C@@H]1C(=O)N2[C@@H]1SC(C)(C)[C@@H]2C(=O)O
inactive: Potency [1] | Potency [5] | Potency [2] | Potency [6] | outcome [7] | Potency [4] | Potency [8]

CC(C)(C)c1csc(-c2cc3cc(OCc4ccccc4CC(=O)O)ccc3o2)n1
active: Potency [1] 49 µM | Potency [2] 61.1 µM

CCCCCC(C)OC(=O)COc1ccc(Cl)c2cccnc12 (stereo not drawn)
inactive: Potency [1] | Potency [5] | Potency [4]

O=C(O)[C@H](O)[C@@H](O)[C@H](O[C@@H]1O[C@H](CO)[C@H](O)[C@H](O)[C@H]1O)[C@H](O)CO
inactive: Potency [1] | Potency [5] | Potency [2] | Potency [3] | Potency [4]

C[C@H]1NCc2cc(-c3ccc4c(=O)c(C(=O)O)cn(C5CC5)c4c3OC(F)F)ccc21
inactive: Potency [1] | Potency [5] | Potency [2] | Potency [3] | Potency [4]

C/C=C/C=C/COC(=O)C(C)C
inactive: Potency [1] | Potency [3] | Potency [4]
active: Potency [2] 17.2 µM

CC(C)(C)CC(C)(C)c1ccc(Nc2ccc(C(C)(C)CC(C)(C)C)cc2)cc1
inactive: viability change, negative = cytotoxic [1] -8.5% [at 7.04 µM] | activity change, negative = cytotoxicity [2] 9.12% [at 8.55 µM] | activity change, negative = cytotoxicity [3] 1.05% [at 7.04 µM] | viability change, negative = cytotoxic [4] -4.37% [at 8.47 µM]

CN(C)Cc1cc(C(C)(C)C)c(O)c(C(C)(C)C)c1
active: Potency [5] 17.2 µM | Potency [2] 17.2 µM
inactive: Potency [1] | Potency [4]

COc1cccc(OC)c1C(=O)O
inactive: Potency [1] | Potency [5] | Potency [2] | Potency [3] | Potency [4]

C#C[C@]1(OC(C)=O)CC[C@H]2[C@@H]3CCC4=C/C(=N/O)CC[C@@H]4[C@H]3CC[C@@]21CC
inactive: Potency [3] | Potency [4]
active: Potency [1] 21.3 µM | Potency [5] 13.3 µM | Potency [2] 10.6 µM

c1ccc(SSc2ccccc2)cc1
inactive: Potency [1] | Potency [3] | Potency [4]
active: Potency [5] 27.5 µM

CNC(=O)c1ccccc1Sc1ccc2c(/C=C/c3ccccn3)n[nH]c2c1
active: Potency [2] 2.66 µM
inactive: Potency [1] | Potency [3] | Potency [4]

S=c1nccc[nH]1
inactive: Potency [1] | Potency [3] | Potency [4]

COc1cc(S(=O)(=O)O)c(C)cc1N=Nc1c(O)ccc2cc(S(=O)(=O)O)ccc12
inactive: Potency [1] | Potency [3]
active: Potency [4] 24.3 µM

Cc1cccc(C(=O)O)c1O
inactive: Potency [9] | Potency [5] | Potency [2] | Potency [3] | Potency [4]

Oc1ccccc1O
active: Potency [9] 24.6 µM and 30.6 µM | Potency [5] 19.6 µM and 54.5 µM | Potency [2] 12.3 µM and 27.3 µM
inactive: Potency [3] | Potency [4]

O=C(O)c1cc(=O)c2ccccc2o1
inactive: Potency [9] | Potency [5] | Potency [2] | Potency [3] | Potency [4]

CCCCCCCCCCCCOCCOCCOCCOCCOCCOCCOCCOCCOCCO
active: Potency [9] 2.98 µM | Potency [5] 5.96 µM | Potency [2] 5.96 µM | Potency [4] 8.41 µM
inactive: Potency [3]

Nc1cc(Cl)c(O)c(Cl)c1
active: Potency [9] 10.9 µM | Potency [5] 15.4 µM | Potency [2] 24.3 µM
inactive: Potency [3] | outcome [7] | Potency [4] | Potency [8]

CC(C)(C)NSc1nc2ccccc2s1
active: Potency [6] 55.9 µM
inactive: Potency [9] | Potency [5] | Potency [2] | outcome [7] | Potency [4] | Potency [8]

CCCCCCCCCCCCCCCC[N+](C)(C)CC
active: Potency [9] 376 nM and 866 nM | Potency [5] 422 nM and 866 nM | Potency [2] 473 nM and 866 nM | Potency [3] 9.52 µM and 21.9 µM | Potency [4] 18.8 µM and 43.4 µM

CCN(CC)c1ccc2c(-c3ccc(S(=O)(=O)O)cc3S(=O)(=O)[O-])c3ccc(=[N+](CC)CC)cc-3oc2c1
inactive: Potency [1] | Potency [6] | Potency [10] | outcome [7]
active: Potency [4] 11.2 µM
